{"source": "ChEMBL document CHEMBL3988442", "about": "“University of Dundee, Small-Polar-MMV Screening Library” (2021)", "note": "In all, about 38,000 compounds went through this assay and about 1,200 (3.2%) showed an effect of 50% or more. The median lay at about -58%. The entries come from a sample that favours strong results as a whole.", "data": [{"tested_on": "Plasmodium falciparum", "experiment": "Calibr Malaria Delayed Death Assay SOP", "format": "functional, organism-based", "set-up": "scale not given: in the data most compounds retested in dose-response had high values", "details": "concentration 4.99e-06 (unit not given; other assays of the set use mol/L)", "units": {"Percent Effect": "%"}, "values": [{"smiles": "CC(C)Oc1ccccc1NC(=O)N1CCC(n2cncn2)CC1", "Percent Effect": -58.88}, {"smiles": "CC(C)c1ncc2c(n1)CN(CCCc1nc3ccccc3o1)CC2", "Percent Effect": 69.07}, {"smiles": "O=C(NCC1(O)CCC1)c1cccc(-n2cccn2)c1", "Percent Effect": -36.51}, {"smiles": "O=C(Nc1ccccc1OC1CCOC1)c1ccon1", "note": "(stereo not drawn)", "Percent Effect": -94.04}, {"smiles": "CCOc1ccccc1N(C)Cc1nccn1C", "Percent Effect": 20.26}, {"smiles": "CO[C@@H]1CCN(Cc2c(C)noc2C)[C@@H]2CN(Cc3ccco3)C[C@@H]21.O=C(O)C(F)(F)F.O=C(O)C(F)(F)F", "Percent Effect": 39.75}, {"smiles": "CN(C)c1cc(C(=O)NCCc2n[nH]c(=O)[nH]2)ccn1", "Percent Effect": -61.85}, {"smiles": "CC1CN(CC2CCCC2)CCN1c1ccc2nncn2n1", "note": "(stereo not drawn)", "Percent Effect": 68.96}, {"smiles": "O=C(NC[C@H]1CCCC[C@H]1O)c1ccc2nc(-c3ccco3)[nH]c2c1", "Percent Effect": -121.1}, {"smiles": "CN(Cc1ccco1)[C@@H]1CN(Cc2cccnc2)[C@@H]2CCCO[C@H]12.O=C(O)C(F)(F)F.O=C(O)C(F)(F)F.O=C(O)C(F)(F)F", "Percent Effect": -47.89}, {"smiles": "CS(=O)(=O)NCC1CCCN(Cc2ccc(F)c3cccnc23)C1", "note": "(stereo not drawn)", "Percent Effect": 9.25}, {"smiles": "CCC(C)NC(=O)NCCC(=O)N1CCN(c2ccccn2)CC1", "note": "(stereo not drawn)", "Percent Effect": -19.73}, {"smiles": "C[C@@H]1CN(Cc2cc(C3CCCCC3)no2)CC[C@]1(C)O", "Percent Effect": -5.788}, {"smiles": "CCc1ccccc1OCCN(C)C(=O)CN1CCCC1", "Percent Effect": 75.23}, {"smiles": "Cc1nccn1-c1ccc(C(C)NCCc2ccccn2)cc1", "note": "(stereo not drawn)", "Percent Effect": 9.885}, {"smiles": "CN(C)C(=O)CO[C@H]1CN(Cc2ccc3c(c2)OCO3)[C@@H]2COC[C@H]12.O=C(O)C(F)(F)F", "Percent Effect": -65.25}, {"smiles": "COC(=O)CCCC(=O)N1CCCCC1c1ccc(F)cc1", "note": "(stereo not drawn)", "Percent Effect": -184.4}, {"smiles": "CNC(=O)NCC1CCC2(CCN(C(=O)c3ccccn3)CC2)CO1.O=C(O)C(F)(F)F", "note": "(stereo not drawn)", "Percent Effect": -170.4}, {"smiles": "CCN(Cc1ccncc1)C(=O)CCn1c(C)cc2ccccc21", "Percent Effect": 55.24}, {"smiles": "CC[C@H]1CN2CC[C@H]1C[C@@H]2CNC(=O)c1ccco1", "Percent Effect": -30.73}, {"smiles": "CC(C)[C@@H](N)C(=O)NCc1cccnc1N1CCc2ccccc2C1", "Percent Effect": 28.21}, {"smiles": "CCc1ccsc1C(=O)N1CCCN(Cc2cnn(CC)c2)CC1", "Percent Effect": -131.2}, {"smiles": "COc1ccc(CNc2nc(C3CC3)nc3c(C)nn(C)c23)cc1", "Percent Effect": 25.99}, {"smiles": "O=C1CC(c2ccc(O)cc2)c2sc(C(=O)O)c(-c3ccccc3)c2N1", "note": "(stereo not drawn)", "Percent Effect": -164.8}, {"smiles": "CC(O)(CNC(=O)c1cccnc1-n1cccn1)c1ccco1", "note": "(stereo not drawn)", "Percent Effect": -10.35}, {"smiles": "CC1CN(CC(=O)NCc2ccc(F)cc2)CCN1c1nccs1", "note": "(stereo not drawn)", "Percent Effect": -59.43}, {"smiles": "Cc1ccc(N(C)C2CCN(C(=O)CCc3ccco3)CC2)nn1", "Percent Effect": -48.98}, {"smiles": "CCOc1ccc(CNC(C)c2cccc(S(=O)(=O)NC)c2)cc1", "note": "(stereo not drawn)", "Percent Effect": 46.18}, {"smiles": "COCCN(C/C=C/c1ccccc1)Cc1nccs1", "Percent Effect": -11.48}, {"smiles": "CC(C)N(C)C(=O)C1=NOC2(CCN(C(=O)c3ccnnc3)C2)C1", "note": "(stereo not drawn)", "Percent Effect": -187.4}, {"smiles": "Cc1ccc(CN2CC[C@H]3[C@H](CC(Cn4cccn4)N3C)C2)s1.O=C(O)C(F)(F)F.O=C(O)C(F)(F)F.O=C(O)C(F)(F)F", "note": "(stereo partly drawn)", "Percent Effect": 62.61}, {"smiles": "Cc1ccnc(N2CCC(NCCOc3ccccc3)CC2)n1", "Percent Effect": 9.901}, {"smiles": "CC(=O)NCC(=O)N1CCCC(C(=O)c2ccc(C(C)(C)C)cc2)C1", "note": "(stereo not drawn)", "Percent Effect": -127.3}, {"smiles": "CC(C)Oc1ncccc1CNC(=O)C1CCCN(C(=O)C2CC2)C1", "note": "(stereo not drawn)", "Percent Effect": -154.7}, {"smiles": "COCCN1CCC(NCc2cccnc2)C1", "note": "(stereo not drawn)", "Percent Effect": -54.93}, {"smiles": "CC(O)CN1CCC(CNCc2cccc(Cl)c2)CC1", "note": "(stereo not drawn)", "Percent Effect": 87.41}, {"smiles": "CN(Cc1cncnc1)[C@H]1CN(C(=O)c2ccc[nH]2)[C@@H]2CCCO[C@@H]21", "Percent Effect": -58.36}, {"smiles": "NC1CCCCN(Cc2cc(-c3ccccc3OC(F)(F)F)no2)C1", "note": "(stereo not drawn)", "Percent Effect": 70.63}, {"smiles": "COc1ccc2c(C)c(C(=O)NCCCc3csc(N)n3)oc2c1", "Percent Effect": -56.16}, {"smiles": "O=C(O)C(F)(F)F.O=C(O)C(F)(F)F.O=C(O)C(F)(F)F.O=C(c1ccncc1)N1CCN(Cc2cccnc2)c2ncccc2C1", "Percent Effect": -102.4}, {"smiles": "Cc1cc2[nH]c(CN3CCCCC3c3cccc(F)c3)cc(=O)n2n1", "note": "(stereo not drawn)", "Percent Effect": -66.54}, {"smiles": "Cc1ccsc1CNCCCOc1ccccn1", "Percent Effect": 53.78}, {"smiles": "CC(CNC(=O)c1cc(C2CC2)nc2c1cnn2C)Cn1cccn1", "note": "(stereo not drawn)", "Percent Effect": -106.1}, {"smiles": "CCCOc1ccccc1CN[C@@H]1CCC[C@H]1Cc1cc(C)no1.O=C(O)CC(O)(CC(=O)O)C(=O)O", "Percent Effect": 84.13}, {"smiles": "Cc1nn(Cn2ccc(C(=O)N3CCCC(C)C3)n2)c(C)c1Cl", "note": "(stereo not drawn)", "Percent Effect": -15.8}, {"smiles": "Cn1cc(C2COC3(CCN(C(=O)c4ccccn4)CC3)C2)cn1.O=C(O)C(F)(F)F", "note": "(stereo not drawn)", "Percent Effect": -70.09}, {"smiles": "CC(=O)N1[C@H](CN(C)C)C[C@@H]2CN(C(=O)c3cccc(F)c3)CC[C@@H]21.O=C(O)C(F)(F)F", "Percent Effect": -121.5}, {"smiles": "NC(=O)C(CNC(=O)Cc1ccsc1)Cc1ccc(F)cc1", "note": "(stereo not drawn)", "Percent Effect": -150.5}, {"smiles": "CSc1cccc(NC(=O)CCC(=O)Nc2nccs2)c1", "Percent Effect": -6.233}, {"smiles": "CN(CC1CCN(CCO)CC1)CC(O)c1ccc(F)c(F)c1", "note": "(stereo not drawn)", "Percent Effect": 76.36}, {"smiles": "O=C(CO)N1CCC2(CC1)CC(=O)N(Cc1cc(F)cc(F)c1)C2", "Percent Effect": -76.75}, {"smiles": "c1ccn2c(C3CCCN(c4ncnc5c4CCNC5)C3)nnc2c1", "note": "(stereo not drawn)", "Percent Effect": 74.94}, {"smiles": "O=C1CC(c2ccncc2)C2(CCN(Cc3cccnc3)CC2)N1", "note": "(stereo not drawn)", "Percent Effect": -62.4}, {"smiles": "Cc1nc(CN2C[C@@H]3CN(C(=O)Cc4ccccn4)C[C@@H]3C2)cs1.O=C(O)C(F)(F)F.O=C(O)C(F)(F)F", "Percent Effect": -48.37}, {"smiles": "O=C(c1cnc2ccc(Cl)cc2c1NCc1ccco1)N1CCCCC1", "Percent Effect": -150.7}, {"smiles": "Cc1nc2c(c(N(C)C)n1)CCN(C(=O)c1ccc(N)nc1)C2", "Percent Effect": -40.57}, {"smiles": "CC(C)n1nc(CN(C)C)c2c1CN(CC1CC1)CC2.O=C(O)C(F)(F)F.O=C(O)C(F)(F)F", "Percent Effect": -96.94}, {"smiles": "O=C(CN1CCS(=O)(=O)CC1)NCc1ccccc1F", "Percent Effect": -87.27}, {"smiles": "Cc1cc(C)c2[nH]c(C(=O)NCCN3CCCC3=O)c(C)c2c1", "Percent Effect": -119.1}, {"smiles": "CCOc1cccc(NC(=O)c2cc[nH]n2)n1", "Percent Effect": -28.36}, {"smiles": "COc1ncccc1C1CC(=O)Nc2cc(NS(C)(=O)=O)ccc21", "note": "(stereo not drawn)", "Percent Effect": -136.9}, {"smiles": "COc1ccc(Oc2nccc3occc23)cc1CN1CCCC1", "Percent Effect": 59.92}, {"smiles": "Cc1nc(CN2CCCCC2Cn2cccn2)nc2ccccc12", "note": "(stereo not drawn)", "Percent Effect": 70.28}, {"smiles": "O=C(C1=CCCC1)N1C[C@@H]2COC[C@]2(COCC2CC2)C1", "Percent Effect": -77.68}, {"smiles": "COc1ccc2c(c1)C(NCCc1ncc(C)s1)CCCO2", "note": "(stereo not drawn)", "Percent Effect": -37.71}, {"smiles": "CC(C)c1nn(C)c(N(C)C)c1CNCC(O)c1ccccc1", "note": "(stereo not drawn)", "Percent Effect": -60.19}, {"smiles": "O=C(O)C1(Cc2ccccc2F)CCCN(c2ncnc3[nH]ccc23)C1", "note": "(stereo not drawn)", "Percent Effect": -54.27}, {"smiles": "CCc1ccc(C2c3nc[nH]c3CCN2Cc2nccn2CC)nc1", "note": "(stereo not drawn)", "Percent Effect": 89.79}, {"smiles": "O=C(CC1NC(N2CCc3ccccc32)=NC1=O)Nc1ccccc1", "note": "(stereo not drawn)", "Percent Effect": -56.07}, {"smiles": "CC(C)c1nn(C)c(Cl)c1CNCCn1cccn1", "Percent Effect": 8.083}, {"smiles": "CC(C)(C)OC(=O)N1CCCN(c2nnc(Br)s2)CC1", "Percent Effect": -110}, {"smiles": "Cc1csc([C@H]2C[C@H]3CN(Cc4cc(C)on4)CC[C@@H]3O2)n1.O=C(O)C(F)(F)F", "Percent Effect": -119}, {"smiles": "CN(C)C(=O)CN1CCO[C@H]2CN(Cc3cccc(F)c3)C[C@H]21", "Percent Effect": -27.48}, {"smiles": "COc1c[nH]c(C(=O)Nc2nc(C)cs2)cc1=O", "Percent Effect": -242.4}, {"smiles": "CN1CCCN(c2nccc(-c3cc(C(=O)O)ccn3)n2)CC1", "Percent Effect": -114.4}, {"smiles": "CC(C)Cn1ncc(C(=O)NS(=O)(=O)c2ccccc2)c1C1CC1", "Percent Effect": -129.8}, {"smiles": "Cc1cccc(CNCC2COC3(CCCCC3)O2)c1C", "note": "(stereo not drawn)", "Percent Effect": -23.41}, {"smiles": "COc1ccccc1C(=O)Nc1c(F)c(C(=O)NCCC(C)C)nn1C", "Percent Effect": -92.84}, {"smiles": "CC(C)NC(=O)C1CN(C(=O)CCc2ccccc2)CC12CCOCC2", "note": "(stereo not drawn)", "Percent Effect": -79.45}, {"smiles": "Cc1cc(NC(=O)N(C)CCN2CCN(c3ccccc3)CC2)on1", "Percent Effect": -52.94}, {"smiles": "O=S(=O)(NCCN1CCCCC1Cn1cncn1)c1ccccc1", "note": "(stereo not drawn)", "Percent Effect": -173.3}, {"smiles": "COCc1cc(CNCc2c(C)n(CC(C)C)c3ccccc23)n[nH]1", "Percent Effect": -32.81}, {"smiles": "FC1(F)CCN(Cc2cccnc2)CC12CCN(c1ccccc1)C2.O=C(O)C(F)(F)F.O=C(O)C(F)(F)F.O=C(O)C(F)(F)F", "note": "(stereo not drawn)", "Percent Effect": 84.58}, {"smiles": "CCCc1nc(CN2CCCC2Cn2cncn2)no1", "note": "(stereo not drawn)", "Percent Effect": -44.73}, {"smiles": "COc1ccc(C(C)NCc2ccnn2C)cc1Cn1cccn1", "note": "(stereo not drawn)", "Percent Effect": -53.25}, {"smiles": "Cc1ncc(CN(C)CC(O)c2ccc(Br)cc2)s1", "note": "(stereo not drawn)", "Percent Effect": 19.44}, {"smiles": "Cc1nc2c(c(NCc3cc4ccccc4s3)n1)CCNCC2", "Percent Effect": 89.06}, {"smiles": "Cc1n[nH]c(C)c1-c1cc(-c2cc[nH]c2)nc(N)c1C#N", "Percent Effect": -97.75}, {"smiles": "COCC1c2c(cnn2C)CCN1Cc1ccco1.O=C(O)C(F)(F)F.O=C(O)C(F)(F)F", "note": "(stereo not drawn)", "Percent Effect": -7.218}, {"smiles": "COc1ccc2[nH]cc(-c3ccnc(N4CCC(C)CC4)n3)c2c1", "Percent Effect": -185.2}, {"smiles": "CCOc1cc(C(=O)NS(=O)(=O)c2cccc(C#N)c2)ccc1OC", "Percent Effect": -127.1}, {"smiles": "Cc1cnc2c(S(=O)(=O)NCC3CC3)cccc2c1", "Percent Effect": -114.6}, {"smiles": "COCCCNC(=O)N1CCC(CNC(=O)c2cnn(C)c2)CC1", "Percent Effect": -42.86}, {"smiles": "CCCN1CCN(CC(O)c2ccc(OC(F)(F)F)cc2)CC1", "note": "(stereo not drawn)", "Percent Effect": 42.81}, {"smiles": "CCn1c(CN(C)Cc2csc(C)n2)nc2cc(F)ccc21", "Percent Effect": 60.85}, {"smiles": "Cc1ccnc(OCC(=O)N2CCCC2)n1", "Percent Effect": -75.67}, {"smiles": "O=C1CCCN1c1cccc(CNCc2cc(F)ccc2F)c1", "Percent Effect": -68.04}, {"smiles": "Cc1cnn(CCNCc2c(C)nn(Cc3ccccc3)c2C)c1", "Percent Effect": 31.58}]}]}
